# The source made the active and inactive calls. How the source made its calls: active means hit-call score of the fitted dose curve at least 0.9, where 1 is the maximum; inactive means score below 0.9.
# What was measured:
# [1] = APR_HepG2_CellLoss_72hr: Apredica 72-hour HepG2 Assay for Cell Loss (AID 2282915); conditions: high-content imaging
# Procedure, shortened: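 HepG2 cells were exposed for 72 hr to compounds at 0.39–200 uM (ten concentrations, duplicate) in 0.5% v/v final DMSO. Nuclei were stained with Hoechst 33342 after 3.7% formaldehyde fixation, imaged at 20x, and counted; fits bidirectional versus DMSO.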
# [2] = APR_HepG2_P-H2AX_72hr: Apredica 72-hour HepG2 Assay for H2AX Phosphorylation (AID 2282916); conditions: imaging, actives raise or lower the signal;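 further: phospho-histone H2A.x immunostain intensity per cell marking DNA damage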
# Procedure, shortened: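 Human hepatoma HepG2 cells are dosed across ten concentrations (0.39 to 200 uM, 0.5% v/v DMSO) and incubated 72 hr. Phospho-histone H2A.x is then detected by antibody staining alongside c-Jun and Hoechst, and quantified by automated fluorescence imaging.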
# [3] = APR_HepG2_MitoticArrest_72hr: Apredica 72-hour HepG2 Assay for Mitotic Arrest (AID 2282918); conditions: high-content imaging, actives raise or lower the signal
# Procedure, shortened: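 HepG2, 72 hr exposure, 0.39–200 uM in duplicate, 0.5% v/v DMSO final. Formaldehyde-fixed, Triton-permeabilized, anti-phospho-histone H3/FITC plus Hoechst. ArrayScan imaging at 20x; curves fit bidirectionally against DMSO baseline.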
# [4] = APR_HepG2_MicrotubuleCSK_72hr: Apredica 72-hour HepG2 Assay for Microtubule CSK Stabilty (AID 2282919); conditions: HepG2 microtubule cytoskeleton, high-content imaging, actives raise or lower the signal
# Procedure, shortened: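 Ten-point dosing (0.39–200 uM, 0.5% DMSO) of HepG2 for 72 hr, with taxol as the cytoskeletal positive control. The cells were formaldehyde-fixed and then stained with alpha-tubulin/Cy5 and Hoechst. Imaging at 20x used a −2 um Z offset for tubulin.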
# [5] = APR_HepG2_P-H2AX_24hr: Apredica 24-hour HepG2 Assay for H2AX Phosphorylation (AID 2282920); conditions: high-content imaging, actives raise or lower the signal
# Procedure, shortened: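 HCS fluorescence imaging of phospho-H2A.x immunostain (with Hoechst 33342 nuclear counterstain) in HepG2 after 24 hr compound exposure; 10 concentrations, 0.39–200 uM, duplicate wells, 0.5% v/v DMSO. Gain or loss of signal fitted relative to DMSO baseline.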
# [6] = APR_HepG2_StressKinase_72hr: Apredica 72-hour HepG2 Assay for Stress Kinase (AID 2282921); conditions: HepG2 stress kinase (phospho-c-Jun) imaging, actives raise or lower the signal
# Procedure, shortened: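 After a 72 h compound treatment spanning 0.39 to 200 uM, formaldehyde-fixed cells are labelled for phosphorylated c-Jun and nuclei, imaged by automated fluorescence microscopy, and activity is fitted in both directions relative to DMSO controls.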
# [7] = APR_HepG2_StressKinase_24hr: Apredica 24-hour HepG2 Assay for Stress Kinase (AID 2282922); conditions: HepG2 stress kinase (phospho-c-Jun) imaging, actives raise or lower the signal
# Procedure, shortened: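 After 24 hr compound treatment (up to 200 uM, final DMSO 0.5% v/v), HepG2 cells are fixed and multiplex-labeled; phospho-c-Jun intensity is captured by high-content fluorescence imaging and analyzed relative to DMSO.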
# [8] = APR_HepG2_p53Act_72hr: Apredica 72-hour HepG2 Assay for p53 Activation (AID 2282923); conditions: high-content imaging, actives raise or lower the signal;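 further: average cellular p53 protein immunofluorescence intensity in HepG2 cells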
# Procedure, shortened: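 Imaging-based endpoint: after 72 hr compound exposure (up to 200 uM, 0.5% DMSO), fixed and permeabilized monolayers were labelled with anti-p53 antibody and imaged; signal change in either direction was fitted relative to DMSO controls.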
# [9] = APR_HepG2_MitoMass_72hr: Apredica 72-hour HepG2 Assay for Mitochondrial Mass (AID 2282924); conditions: high-content imaging, actives raise or lower the signal;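 further: MitoTracker Red CMXRos stain intensity per cell imaged as mitochondrial mass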
# Procedure, shortened: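 Steps: treat HepG2 72 hr (0.39–200 uM, duplicate wells); load MitoTracker Red CMXRos, 250 nM, 30 min; fix with 3.7% formaldehyde, permeabilise with 0.5% Triton X-100; capture images, nuclei via Hoechst 33342; fit bidirectionally against DMSO.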
smiles,measurement,setting,value
CCCCCCCCCCCCc1ccccc1S(=O)(=O)O,AC50,[1],149 µM (active)
same,AC50,[2],111 µM (active)
same,AC50,[3],107 µM (active)
same,outcome,[4],inactive
same,AC50,[5],119 µM (active)
same,AC50,[6],112 µM (active)
same,outcome,[7],inactive
same,AC50,[8],106 µM (active)
same,AC50,[9],120 µM (active)
O=C(O)c1ccccc1C(c1ccc(O)cc1)c1ccc(O)cc1,AC50,[1],80.2 µM (active)
same,outcome,[2],inactive
same,outcome,[3],inactive
same,outcome,[4],inactive
same,outcome,[5],inactive
same,outcome,[6],inactive
same,outcome,[7],inactive
same,outcome,[9],inactive
CCCOC(=O)c1ccc(O)cc1,outcome,[1],inactive
same,outcome,[2],inactive
same,outcome,[3],inactive
same,outcome,[4],inactive
same,outcome,[5],inactive
same,outcome,[6],inactive
same,outcome,[7],inactive
same,outcome,[8],inactive
same,outcome,[9],inactive
Cc1oc(-c2ccccc2)nc1CCOc1ccc(C[C@H](Nc2ccccc2C(=O)c2ccccc2)C(=O)O)cc1,AC50,[1],53.3 µM (active)
same,AC50,[2],59 µM (active)
same,AC50,[3],67.8 µM (active)
same,outcome,[4],inactive
same,AC50,[5],81.7 µM (active)
same,outcome,[6],inactive
same,outcome,[7],inactive
same,AC50,[8],95.7 µM (active)
same,outcome,[9],inactive
CC(C)(C)CC(C)(C)c1ccc(O)c(-n2nc3ccccc3n2)c1,AC50,[1],65.5 µM (active)
same,AC50,[2],61.7 µM (active)
same,AC50,[3],35.6 µM (active)
same,AC50,[4],47.9 µM (active)
same,AC50,[5],78.4 µM (active)
same,outcome,[6],inactive
same,outcome,[7],inactive
same,AC50,[8],19 µM (active)
same,AC50,[9],42.8 µM (active)
CCN(CC)CCNc1ccc(CNC=O)c2sc3ccc(OC)cc3c(=O)c12,AC50,[1],7.4 µM (active)
same,outcome,[2],inactive
same,AC50,[3],5 µM (active)
same,outcome,[4],inactive
same,AC50,[5],5.94 µM (active)
same,outcome,[6],inactive
same,outcome,[7],inactive
same,outcome,[8],inactive
same,outcome,[9],inactive
CC(C)(C)c1cccc(C(C)(C)C)c1O,AC50,[1],113 µM (active)
same,outcome,[2],inactive
same,outcome,[3],inactive
same,outcome,[4],inactive
same,AC50,[5],57.3 µM (active)
same,outcome,[6],inactive
same,outcome,[7],inactive
same,outcome,[8],inactive
same,outcome,[9],inactive
O=C(OCCOCCOC(=O)c1ccccc1)c1ccccc1,outcome,[1],inactive
same,outcome,[2],inactive
same,outcome,[3],inactive
same,outcome,[4],inactive
same,outcome,[5],inactive
same,outcome,[6],inactive
same,outcome,[7],inactive
same,outcome,[8],inactive
same,outcome,[9],inactive
Cc1cc(C)c(O)c(C)c1,outcome,[1],inactive
same,outcome,[2],inactive
same,outcome,[3],inactive
same,outcome,[4],inactive
same,outcome,[5],inactive
same,outcome,[6],inactive
same,outcome,[7],inactive
same,outcome,[8],inactive
same,outcome,[9],inactive
CCCCCCCCCCCCCCCS(=O)(=O)Oc1ccccc1,outcome,[1],inactive
same,outcome,[2],inactive
same,outcome,[3],inactive
same,outcome,[4],inactive
same,outcome,[5],inactive
same,outcome,[6],inactive
same,outcome,[7],inactive
same,outcome,[8],inactive
same,outcome,[9],inactive
OC1CCCCC1,outcome,[1],inactive
same,outcome,[2],inactive
same,outcome,[3],inactive
same,outcome,[4],inactive
same,outcome,[5],inactive
same,outcome,[6],inactive
same,outcome,[7],inactive
same,outcome,[8],inactive
same,outcome,[9],inactive
Oc1cc2ccccc2c2ccccc12,AC50,[1],4.01 µM (active)
same,AC50,[2],58.6 µM (active)
same,AC50,[3],8.45 µM (active)
same,AC50,[4],8.21 µM (active)
same,AC50,[5],3.28 µM (active)
same,outcome,[6],inactive
same,AC50,[7],121 µM (active)
same,AC50,[8],111 µM (active)
same,AC50,[9],61.3 µM (active)
OCCC(F)(F)C(F)(F)C(F)(F)C(F)(F)C(F)(F)C(F)(F)F,outcome,[1],inactive
same,outcome,[2],inactive
same,outcome,[3],inactive
same,outcome,[4],inactive
same,outcome,[5],inactive
same,outcome,[6],inactive
same,outcome,[7],inactive
same,outcome,[8],inactive
same,outcome,[9],inactive
CC[C@H](c1ccc(O)cc1)[C@@H](CC)c1ccc(O)cc1,outcome,[1],inactive
same,outcome,[2],inactive
same,outcome,[3],inactive
same,outcome,[4],inactive
same,outcome,[5],inactive
same,outcome,[6],inactive
same,outcome,[7],inactive
same,outcome,[8],inactive
same,outcome,[9],inactive
COc1cc(CCC(=O)CC(=O)CCc2ccc(O)c(OC)c2)ccc1O,outcome,[1],inactive
same,AC50,[2],96.6 µM (active)
same,AC50,[3],166 µM (active)
same,outcome,[4],inactive
same,outcome,[5],inactive
same,outcome,[6],inactive
same,outcome,[7],inactive
same,AC50,[8],145 µM (active)
same,outcome,[9],inactive
OCCC(F)(F)C(F)(F)C(F)(F)C(F)(F)C(F)(F)C(F)(F)C(F)(F)C(F)(F)F,AC50,[1],34.8 µM (active)
same,AC50,[2],29.7 µM (active)
same,AC50,[3],21.8 µM (active)
same,outcome,[4],inactive
same,AC50,[5],26.8 µM (active)
same,outcome,[6],inactive
same,AC50,[7],29.2 µM (active)
same,AC50,[8],29.5 µM (active)
same,AC50,[9],102 µM (active)
c1ccc2c(c1)Cc1ccccc1-2,outcome,[1],inactive
same,outcome,[2],inactive
same,outcome,[3],inactive
same,outcome,[4],inactive
same,outcome,[5],inactive
same,outcome,[6],inactive
same,outcome,[7],inactive
same,outcome,[8],inactive
same,outcome,[9],inactive
CC(C)CCCCCCOC(=O)CCCCC(=O)OCCCCCCC(C)C,outcome,[1],inactive
same,outcome,[2],inactive
same,outcome,[3],inactive
same,outcome,[4],inactive
same,outcome,[5],inactive
same,outcome,[6],inactive
same,outcome,[7],inactive
same,outcome,[8],inactive
same,outcome,[9],inactive
CCCCCCCCCCCCN1CCCC1=O,AC50,[1],72.4 µM (active)
same,AC50,[2],58.6 µM (active)
same,AC50,[3],62.4 µM (active)
same,AC50,[4],53.3 µM (active)
same,AC50,[5],67.2 µM (active)
same,AC50,[6],67.5 µM (active)
same,outcome,[7],inactive
same,AC50,[8],61.3 µM (active)
same,AC50,[9],109 µM (active)
CCCOc1sc(C(=O)N2CCC(c3cc(CN)ccc3F)CC2)c(C)c1Br,AC50,[1],7.86 µM (active)
same,AC50,[2],22.7 µM (active)
same,AC50,[3],5.79 µM (active)
same,AC50,[4],6.58 µM (active)
same,AC50,[5],4.23 µM (active)
same,AC50,[6],32.1 µM (active)
same,outcome,[7],inactive
same,AC50,[8],47.1 µM (active)
same,AC50,[9],44.5 µM (active)
CN1CCC[C@H]1c1cccnc1,outcome,[1],inactive
same,outcome,[2],inactive
same,outcome,[3],inactive
same,outcome,[4],inactive
same,outcome,[5],inactive
same,outcome,[6],inactive
same,outcome,[7],inactive
same,outcome,[9],inactive
CCOC(=O)CC(O)(CC(=O)OCC)C(=O)OCC,outcome,[1],inactive
same,outcome,[2],inactive
same,outcome,[3],inactive
same,outcome,[4],inactive
same,outcome,[5],inactive
same,outcome,[6],inactive
same,outcome,[7],inactive
same,outcome,[8],inactive
same,outcome,[9],inactive
CCCCC(CC)COC(=O)CCCCC(=O)OCc1ccccc1 (stereo not drawn),outcome,[1],inactive
same,outcome,[2],inactive
same,outcome,[3],inactive
same,outcome,[4],inactive
same,outcome,[5],inactive
same,outcome,[6],inactive
same,outcome,[7],inactive
same,outcome,[8],inactive
same,outcome,[9],inactive
N#C[C@@H]1CC(F)(F)CN1C(=O)CNC1CC2CCC(C1)N2c1ncccn1 (stereo partly drawn),outcome,[1],inactive
same,outcome,[2],inactive
same,outcome,[3],inactive
same,outcome,[4],inactive
same,outcome,[5],inactive
same,outcome,[6],inactive
same,outcome,[7],inactive
same,outcome,[8],inactive
same,outcome,[9],inactive
C#C[C@]1(O)CC[C@H]2[C@@H]3CCC4=CC(=O)CC[C@@H]4[C@H]3CC[C@@]21C,outcome,[1],inactive
same,outcome,[2],inactive
same,outcome,[3],inactive
same,outcome,[4],inactive
same,outcome,[5],inactive
same,outcome,[6],inactive
same,outcome,[7],inactive
same,outcome,[8],inactive
same,outcome,[9],inactive
